According to PubChem BioAssay:

Target: Calmodulin-1 (Homo sapiens) (UniProt P0DP23)
Test: small molecules binding calmodulin-1 with EGTA – biochemical, small-molecule microarray, Cy5-labelled CALM1, profiling panel (AID 1111);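 note: labelled calmodulin applied in Tris saline Tween buffer holding calcium plus EGTA and DTT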
Conditions: Cy5-CALM1 binding fluorescence, higher = more signal

Row | SMILES | composite z-score
1 | CCN(CC)c1ccc(N2CC=CC34O[C@@H]5C=CCOC(=O)[C@@H]5[C@H]3C(=O)N(CCO)[C@@H]4C2=O)cc1 (stereo not given in full) | -0.97
2 | CCOC(=O)C1=CC[C@@H](c2ccccc2)N(S(=O)(=O)C[Si](C)(C)C)[C@H]1c1ccccc1 | 1.36
3 | CN(C)CCCC[C@@H]1NC(=O)[C@@H]2C[C@H](C(=O)NCc3ccc(F)cc3)[C@H](c3ccc(O)cc3)N2C1=O | -0.638
4 | C=CCOC(=O)[C@H]1[C@@H]2C(=O)O[C@@H](c3ccccc3)[C@@H](c3ccccc3)N2[C@@H](c2ccc(OCCOC(=O)[C@@H]3C[C@@H]4C(=O)N[C@@H](CC(C)C)C(=O)N4[C@@H]3c3ccc(O)cc3)cc2)[C@]12C(=O)Nc1ccc(I)cc12 | 1.81
5 | COCCCNC(=O)[C@@H]1c2ccccc2C(=O)N(C2CCCCC2)[C@H]1c1ccc(CO)cc1 | -0.28
6 | CN(C)CCCC[C@@H]1NC(=O)[C@H]2C[C@@H](C(=O)NCc3ccc(F)cc3)[C@@H](c3ccc(O)cc3)N2C1=O | -1.08
7 | COc1ccc(C#Cc2ccc3c(c2)[C@]2(C(=O)N3)[C@H](C(=O)Nc3nc4ccccc4s3)[C@H]3C(=O)O[C@H](c4ccccc4)[C@H](c4ccccc4)N3[C@@H]2c2ccc(OCCO)cc2)cc1 | 2.19
8 | C=CCC(OC(C)=O)[C@@H]1[C@@H](N(Cc2ccc(-c3cccc(C(F)(F)F)c3)o2)C(=O)c2cccc3ccccc23)c2cc(OCCCO)ccc2N1C(=O)c1ccc2ccccc2n1 (stereo not given in full) | -0.484
9 | C[N+](C)(C)CCCC[C@@H]1NC(=O)[C@H]2C[C@@H](C(=O)NCCCCCNC(=O)CS)[C@@H](c3ccc(O)cc3)N2C1=O | 0.956
10 | C=CCC(OC(C)=O)[C@@H]1[C@@H](N(Cc2cccc3ccccc23)C(=O)c2cccc3ccccc23)c2cc(OCCCO)ccc2N1C(=O)Cc1ccc2ccccc2c1 (stereo not given in full) | -0.603
11 | COc1ccc(C(O)C2C=CC3C(=O)N(C)C(=O)C3N2Nc2ccc([N+](=O)[O-])cc2[N+](=O)[O-])cc1OCc1ccccc1 (stereo not given) | 0.211
12 | COCCOC(=O)N1C(=O)[C@@]2(c3cc(C#CCC(C(=O)OC)C(=O)OC)ccc31)[C@H](C(=O)N1CCc3cc(OC)c(OC)cc3C1)[C@H]1C(=O)O[C@H](c3ccccc3)[C@H](c3ccccc3)N1[C@@H]2c1ccc(O)cc1 | 0.442
13 | C=CCNC(=O)[C@@H]1[C@H]2C(=O)O[C@H](c3ccccc3)[C@H](c3ccccc3)N2[C@H](c2ccc(O)cc2)[C@@]12C(=O)Nc1ccc(C#CC3(O)CCCCCC3)cc12 | -0.542
14 | COCCOC(=O)N1C(=O)[C@@]2(c3ccccc31)[C@H](C(=O)N1CCCCCCC1)[C@H]1C(=O)O[C@H](c3ccccc3)[C@H](c3ccccc3)N1[C@@H]2c1ccc(O)cc1 | 2.73
15 | N#Cc1ccc(C(O)C2C=CC3C(=O)NC(=O)C3N2Nc2ccccn2)cc1 (stereo not given) | 0.2
16 | CC(C)C[C@H]1NC(=O)[C@@]23C(=O)N[C@@H](Cc4ccccc4)C2[C@H](C)[C@@]2(C)O[C@H]2C3/C=C/C/C=C\CNC(=O)[C@@H]2CCCN2C1=O (stereo not given in full) | -0.0621
17 | CCCC[C@@H]1C[C@H]1[C@@H](NC(=O)Cc1ccccc1)c1ccc(Cl)cc1 | 2.44
18 | NC(=O)N1C(=O)C2C(C1=O)C1C=C(CCCO)C2C(c2ccc(CN3CCCC3)cc2)N1Cc1cccc(OC(F)(F)F)c1 (stereo not given) | 0.011

Row | SMILES | composite z-score
19 | CCOC(=O)C[C@H]1[C@H](OC(=O)c2ccc(C(=O)c3ccccc3)cc2)[C@@H](NC(=O)c2ccc3ccccc3c2)c2cc(OCCCO)ccc2N1C(=O)c1ccc2ccccc2n1 | 0.794
20 | O=C1NC(=O)C2C1C=CC(C(O)c1ccc(F)cc1)N2Nc1ccccn1 (stereo not given) | 0.0754
21 | COc1ccc([Si](C)(C)[C@H]2[C@H](CC(=O)N3Cc4ccccc4C[C@H]3CO)O[C@@]3(C(=O)N(Cc4cccc(N5C(=O)c6cccc7cccc5c67)c4)c4ccccc43)[C@@H]2C)cc1 | -0.144
22 | COC(=O)[C@@]1(Cc2ccccc2)[C@@H]2[C@@H](CC(=O)[C@H]2CC(=O)C(=O)N(C)C)CN1C(=O)c1ccccc1 | 0.518
23 | COC(=O)[C@]1(CO)N=C(c2ccc(OCCCO)cc2)O[C@@H]1c1ccccc1CN=[N+]=[N-] | -0.738
24 | CC(C)CNC(=O)[C@@H]1c2ccccc2C(=O)N(C(C)C)[C@H]1c1ccc(CO)cc1 | -0.451
25 | Cc1c(NC(=O)/C(C#N)=C/c2ccc(Cl)cc2)c(=O)n(-c2ccccc2)n1C | 1.14
26 | O=C1c2ccccc2[C@](Cc2ccccc2I)(C(=O)O)[C@H](c2ccc(CO)cc2)N1Cc1ccccc1 | 1.34
27 | CCC[C@@H]1C=C(C(=O)OCC)[C@H](c2ccccc2)N1S(=O)(=O)c1ccc(C)cc1 | 1.99
28 | COCCOC(=O)N1C(=O)[C@@]2(c3cc(C#CCC(C(=O)OC)C(=O)OC)ccc31)[C@H](c1ccc(OCCO)cc1)N1[C@H](c3ccccc3)[C@H](c3ccccc3)OC(=O)[C@H]1[C@@H]2C(=O)N1CCCCCCC1 | 2.57
29 | CCOC(=O)C[C@H]1[C@H](OC(=O)c2ccc(-c3ccccc3)cc2)[C@@H](NC(=O)CC(C)C)c2cc(OCCCO)ccc2N1C(=O)Cc1ccc(OC)cc1 | 1.05
30 | COCCOC(=O)N1C(=O)[C@@]2(c3cc(C#CCC(C(=O)OC)C(=O)OC)ccc31)[C@H](C(N)=O)[C@H]1C(=O)O[C@H](c3ccccc3)[C@H](c3ccccc3)N1[C@@H]2c1ccc(OCCO)cc1 | 1.27
31 | C=CCC(OC(C)=O)[C@@H]1[C@@H](N(Cc2ccc(-c3cccc(C(F)(F)F)c3)o2)C(=O)c2cccc3ccccc23)c2cc(OCCCO)ccc2N1C(=O)c1ccc2ccccc2c1 (stereo not given in full) | -0.34
32 | COC(=O)[C@@]1(Cc2ccccc2)[C@H]2c3cc(C(=O)N4CCCC4)n(Cc4ccc(C(F)(F)F)nc4)c3C[C@H]2CN1C(=O)c1ccccc1 | 1.96
33 | C=CC[C@@]1(C(=O)O)N=C(c2ccc(OCCCO)cc2)O[C@@H]1c1ccccc1CN=[N+]=[N-] | 1.83
34 | COc1ccc([Si](C)(C)[C@H]2[C@H](CCn3cc([C@H](O)c4ccccc4)nn3)O[C@@]3(C(=O)N(C)c4c(Br)cc(C)cc43)[C@@H]2C)cc1 | 0.0287
35 | CC1(C)OC[C@@]23C=C(Br)[C@@H](C[C@H]12)[C@@]1(CO1)C3=O | 0.0619
